Measured values published in PubChem BioAssay.
Calls of active or inactive are those of the source.

Assays:
[1] = small molecules captured by biotinylated probe aFSTL3 – biochemical, small-molecule microarray, fluorescence 635/667, stem cell growth factor project, primary screen (AID 1064); conditions: higher = more signal;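 note: measures binding of the biotinylated anti-FSTL3 antibody to printed compounds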
[2] = binders from COS7 lysate, DM2A8 probe, primary screen, torsin A project, cell lysate, small-molecule microarray, fluorescence 635/667 (AID 1065); conditions: higher = more signal, COS7 lysate expressing mutant human TOR1A
[3] = small molecules captured by biotinylated probe aFGF2 – biochemical, small-molecule microarray, fluorescence 635/667, stem cell growth factor project, primary screen (AID 1067); conditions: higher = more signal;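 note: measures binding of biotinylated aFGF2 protein to printed compounds on slides; z-score merges feature fluorescence and signal-to-noise across triplicate slides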
[4] = small molecules captured by biotinylated probe aFGF10 – biochemical, small-molecule microarray, fluorescence 635/667, stem cell growth factor project, primary screen (AID 1071); conditions: higher = more signal;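 note: score merges 667 nm spot intensity and signal to noise from triplicate slides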
[5] = biological target: Neurogenic locus notch homolog protein 2 (Homo sapiens) (UniProt Q04721); test: small molecules binding Notch2 protein – biochemical, small-molecule microarray, 635 nm fluorescence, stem cell growth factors, primary screen (AID 1073); conditions: higher = more signal
[6] = biological target: Pro-neuregulin-1, membrane-bound isoform (Homo sapiens) (UniProt Q02297); test: small molecules binding neuregulin-1 protein – biochemical, small-molecule microarray, fluorescence 635/667, psychiatric disease protein project, primary screen (AID 1075); conditions: NRG1 binding, 635 nm fluorescence, higher = more signal;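 note: score combines 667 nm spot fluorescence with signal to noise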
[7] = test system: Neuregulin-1 EGF-like domain; test: small molecules binding NRG1 EGF domain – biochemical, small-molecule microarray, 635 nm fluorescence, primary screen (AID 1081); conditions: higher = more signal;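 note: binding of the protein to compounds printed on small-molecule microarray slides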
[8] = FRG1 expression reporter modulators in myotubes – cell-based, C2C12 myotubes, firefly/Renilla luciferase, luminescence, FRG1 inhibition for FSHD, primary screen (AID 1084); conditions: FRG1 promoter luciferase, higher = more signal, called active from +8 up or from −8 down
[9] = small molecules captured by biotinylated probe aFST – biochemical, small-molecule microarray, fluorescence 635/667, stem cell growth factor project, primary screen (AID 1086); conditions: higher = more signal;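 note: score merges 667 nm fluorescence with signal-to-noise of each printed compound spot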
[10] = binders of probe aHhip on microarray, primary screen, stem cell growth factor project, biochemical, small-molecule microarray, fluorescence 635/667 (AID 1087); conditions: higher = more signal;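 note: score merges spot fluorescence at 667nm with spot signal to noise ratio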
[11] = test system: PRMT1 (protein arginine N-methyltransferase 1); test: small molecules binding arginine methyltransferase PRMT1 – biochemical, small-molecule microarray, 635 nm fluorescence, primary screen (AID 1088); conditions: higher = more signal;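 note: binding of Prmt1 protein to compounds spotted on small-molecule microarray slides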
[12] = growth effects on S. cerevisiae YJM789 – YJM789 clinical isolate, OD600, 24 h, basal, primary screen (AID 1089); conditions: higher = more signal, called active from +8 up or from −8 down;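 note: growth of clinical yeast isolate S. cerevisiae YJM 789 seeded 1000 cells per well; test concentration not given here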
[13] = S. pombe growth modifiers, basal conditions – strain 972, OD600, 24 h, no modulator, primary screen (AID 1090);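 note: basal condition with compound alone and no growth modifier present; test concentration not given here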; conditions: S. pombe 972 growth, higher = more signal, called active from +8 up or from −8 down
[14] = budding yeast growth modifiers under rapamycin – strain BY4716, OD600, 96 h, primary screen (AID 1091); note: test concentration not given here; conditions: S. cerevisiae BY4716 + rapamycin, higher = more signal, called active from +8 up or from −8 down
[15] = biological target: Torsin-1A-interacting protein 2 (Homo sapiens) (UniProt Q8NFQ8); test: small molecules binding lysate-expressed LULL1 – cell lysate, human LULL1 lysate, 635/667 nm fluorescence, primary screen (AID 1092); conditions: small-molecule microarray, hLULL1 lysate binding, 635 nm fluorescence; higher = more signal;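 note: probe is lysate of COS7 cells overexpressing human LULL1; score merges per-feature 667 nm fluorescence with signal-to-noise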
[16] = optical density change of DRC41 E. coli – strain DRC41, OD650, 24 h, E. coli filamentation project, primary screen (AID 1093);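 note: MC1000 strain lacking acrAB efflux and sulA so SOS filamentation is blocked; test concentration not given here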; conditions: E. coli DRC41 growth, higher = more signal, called active from +8 up or from −8 down
[17] = probe aLefty2 binding to arrayed compounds – biochemical, biotinylated probe, 635/667 nm fluorescence, primary screen (AID 1094); conditions: small-molecule microarray, higher = more signal;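 note: score merges spot fluorescence near 667 nm with spot signal-to-noise ratio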
[18] = test system: Noggin (protein binding on small-molecule microarray); test: small molecules binding Noggin protein – biochemical, 635/667 nm fluorescence, primary screen (AID 1095); conditions: 635 nm fluorescence, higher = more signal;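 note: score merges 667 nm feature fluorescence with signal to noise over triplicate slides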
[19] = biological target: Neurogenic locus notch homolog protein 3 (Homo sapiens) (UniProt Q9UM47); test: small molecules binding NOTCH3 protein – biochemical, 635/667 nm fluorescence, primary screen (AID 1096); conditions: small-molecule microarray, 635 nm fluorescence, higher = more signal
[20] = probe aEGFR binding to arrayed compounds – biochemical, biotinylated probe, 635/667 nm fluorescence, primary screen (AID 1097); conditions: small-molecule microarray, higher = more signal;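 note: probe is a biotinylated anti-EGFR antibody binding compounds printed on slides; score combines fluorescence near 667 nm and signal to noise of each spot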

Torsin-1A-interacting protein 2 (Homo sapiens), sequence (Q8NFQ8 whole entry, looked up): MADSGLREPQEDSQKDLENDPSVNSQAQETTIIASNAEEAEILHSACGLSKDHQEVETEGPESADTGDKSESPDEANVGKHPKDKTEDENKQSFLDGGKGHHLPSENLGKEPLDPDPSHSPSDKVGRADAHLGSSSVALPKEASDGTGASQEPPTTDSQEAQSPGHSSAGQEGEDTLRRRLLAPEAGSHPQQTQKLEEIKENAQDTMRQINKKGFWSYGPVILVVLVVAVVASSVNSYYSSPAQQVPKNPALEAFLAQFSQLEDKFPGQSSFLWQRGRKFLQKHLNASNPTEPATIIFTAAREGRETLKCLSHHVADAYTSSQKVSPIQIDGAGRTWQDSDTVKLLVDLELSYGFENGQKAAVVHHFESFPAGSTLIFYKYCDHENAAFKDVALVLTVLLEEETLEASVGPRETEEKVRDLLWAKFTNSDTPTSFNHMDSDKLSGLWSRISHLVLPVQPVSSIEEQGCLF
Pro-neuregulin-1, membrane-bound isoform (Homo sapiens), sequence (Q02297 whole entry, looked up, the tested form may be a part, canonical isoform): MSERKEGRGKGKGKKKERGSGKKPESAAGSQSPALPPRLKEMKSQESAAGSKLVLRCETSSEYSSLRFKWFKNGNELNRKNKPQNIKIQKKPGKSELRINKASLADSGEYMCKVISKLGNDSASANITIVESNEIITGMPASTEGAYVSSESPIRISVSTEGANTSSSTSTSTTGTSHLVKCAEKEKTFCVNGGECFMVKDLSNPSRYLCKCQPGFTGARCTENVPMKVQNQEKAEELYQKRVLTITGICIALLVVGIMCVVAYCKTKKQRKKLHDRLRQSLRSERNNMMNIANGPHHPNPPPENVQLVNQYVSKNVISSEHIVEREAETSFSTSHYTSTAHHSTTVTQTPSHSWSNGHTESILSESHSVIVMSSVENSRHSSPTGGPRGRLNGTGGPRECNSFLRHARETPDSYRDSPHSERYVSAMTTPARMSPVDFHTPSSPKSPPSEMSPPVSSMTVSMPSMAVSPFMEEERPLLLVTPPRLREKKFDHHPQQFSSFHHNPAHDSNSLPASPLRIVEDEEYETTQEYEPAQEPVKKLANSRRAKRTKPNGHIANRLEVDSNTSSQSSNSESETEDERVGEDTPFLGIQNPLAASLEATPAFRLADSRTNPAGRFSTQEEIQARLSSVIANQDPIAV
Neurogenic locus notch homolog protein 3 (Homo sapiens), sequence (Q9UM47 whole entry, looked up): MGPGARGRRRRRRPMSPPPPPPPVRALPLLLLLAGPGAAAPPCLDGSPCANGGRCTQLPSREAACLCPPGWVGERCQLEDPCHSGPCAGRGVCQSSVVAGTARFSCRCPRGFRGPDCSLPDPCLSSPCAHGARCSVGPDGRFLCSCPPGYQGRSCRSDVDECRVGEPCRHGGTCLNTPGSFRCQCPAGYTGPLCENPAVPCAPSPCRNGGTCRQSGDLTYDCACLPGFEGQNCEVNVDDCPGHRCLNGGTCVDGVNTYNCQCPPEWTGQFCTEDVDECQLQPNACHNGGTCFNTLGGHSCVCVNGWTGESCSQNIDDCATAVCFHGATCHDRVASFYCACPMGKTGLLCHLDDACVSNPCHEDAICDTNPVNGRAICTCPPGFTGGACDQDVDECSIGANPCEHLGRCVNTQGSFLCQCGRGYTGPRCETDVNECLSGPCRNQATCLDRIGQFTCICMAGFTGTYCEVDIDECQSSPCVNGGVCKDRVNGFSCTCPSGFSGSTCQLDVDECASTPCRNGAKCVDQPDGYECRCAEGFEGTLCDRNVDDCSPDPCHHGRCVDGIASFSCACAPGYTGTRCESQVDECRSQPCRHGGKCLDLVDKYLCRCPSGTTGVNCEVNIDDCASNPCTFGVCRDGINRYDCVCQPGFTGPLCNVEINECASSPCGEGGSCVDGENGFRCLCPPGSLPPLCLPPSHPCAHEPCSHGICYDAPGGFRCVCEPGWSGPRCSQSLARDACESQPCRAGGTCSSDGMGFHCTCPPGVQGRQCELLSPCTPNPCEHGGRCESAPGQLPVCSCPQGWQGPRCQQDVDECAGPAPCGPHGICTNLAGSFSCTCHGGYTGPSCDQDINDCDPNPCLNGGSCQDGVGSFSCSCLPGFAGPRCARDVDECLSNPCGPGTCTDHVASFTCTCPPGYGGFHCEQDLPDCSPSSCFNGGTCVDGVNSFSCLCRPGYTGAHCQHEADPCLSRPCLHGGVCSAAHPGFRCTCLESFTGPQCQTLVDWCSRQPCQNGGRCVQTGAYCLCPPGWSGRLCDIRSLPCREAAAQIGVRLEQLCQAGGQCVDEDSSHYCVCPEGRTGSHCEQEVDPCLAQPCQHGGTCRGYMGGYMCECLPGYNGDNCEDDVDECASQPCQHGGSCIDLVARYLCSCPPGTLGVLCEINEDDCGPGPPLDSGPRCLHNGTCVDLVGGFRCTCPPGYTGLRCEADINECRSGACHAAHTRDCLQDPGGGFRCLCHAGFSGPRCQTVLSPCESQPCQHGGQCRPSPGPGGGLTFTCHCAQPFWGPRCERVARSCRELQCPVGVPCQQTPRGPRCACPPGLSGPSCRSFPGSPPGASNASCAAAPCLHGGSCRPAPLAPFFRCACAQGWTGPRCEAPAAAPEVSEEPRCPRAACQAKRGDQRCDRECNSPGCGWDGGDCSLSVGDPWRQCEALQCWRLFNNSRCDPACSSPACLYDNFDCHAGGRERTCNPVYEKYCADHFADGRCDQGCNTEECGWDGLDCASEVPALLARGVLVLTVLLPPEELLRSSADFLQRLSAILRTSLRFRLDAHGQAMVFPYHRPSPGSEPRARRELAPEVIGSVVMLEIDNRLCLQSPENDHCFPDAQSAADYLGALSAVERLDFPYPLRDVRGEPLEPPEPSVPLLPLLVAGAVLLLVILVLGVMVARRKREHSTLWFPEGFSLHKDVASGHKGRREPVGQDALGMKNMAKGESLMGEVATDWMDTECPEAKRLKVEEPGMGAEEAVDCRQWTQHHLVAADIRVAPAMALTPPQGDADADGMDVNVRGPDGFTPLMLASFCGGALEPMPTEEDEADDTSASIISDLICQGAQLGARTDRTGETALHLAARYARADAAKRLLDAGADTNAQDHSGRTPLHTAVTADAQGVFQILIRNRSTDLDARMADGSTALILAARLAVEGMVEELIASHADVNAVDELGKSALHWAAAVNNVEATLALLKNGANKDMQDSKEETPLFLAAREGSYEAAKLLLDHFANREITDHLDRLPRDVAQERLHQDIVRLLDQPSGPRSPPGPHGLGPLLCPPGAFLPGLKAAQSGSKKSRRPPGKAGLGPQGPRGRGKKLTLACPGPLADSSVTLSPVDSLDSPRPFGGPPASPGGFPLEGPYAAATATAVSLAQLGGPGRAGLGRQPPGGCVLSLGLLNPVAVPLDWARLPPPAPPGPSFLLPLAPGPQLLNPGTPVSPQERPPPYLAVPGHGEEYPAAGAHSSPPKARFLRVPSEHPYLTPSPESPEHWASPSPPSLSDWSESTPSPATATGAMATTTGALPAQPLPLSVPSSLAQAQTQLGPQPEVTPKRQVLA

Compound | composite z-score [1] | composite z-score [2] | composite z-score [3] | composite z-score [4] | composite z-score [5] | composite z-score [6] | composite z-score [7] | z-score [8] | composite z-score [9] | composite z-score [10] | composite z-score [11] | z-score [12] | z-score [13] | z-score [14] | composite z-score [15] | z-score [16] | composite z-score [17] | composite z-score [18] | composite z-score [19] | composite z-score [20]
CO[C@H]1O[C@H](CO)[C@@H](OC(=O)Nc2ccc3c(c2)OCO3)[C@H](OC(=O)Nc2ccccc2)[C@@H]1OC(=O)Nc1ccccc1 | -0.214 | 0.215 | 0.0654 | 0.949 | -0.0622 | 1.27 | 1.29 | -1.6 (inactive) | 0.188 | -0.0994 | 1.55 | 0.738 (inactive) | 0.51 (inactive) | 4.42 (inactive) | 3.33 | -1.17 (inactive) | -0.0798 | 1.02 | 0.915 | -0.144
CCc1cccc(NC(=O)O[C@H]2[C@H](OC(=O)Nc3ccccc3)[C@@H](OC(=O)Nc3ccccc3)[C@@H](OC)O[C@@H]2CO)c1 | -0.0679 | 0.624 | 0.216 | 1.17 | 1.08 | 1.76 | 1.39 | 0.825 (inactive) | 0.891 | -0.0831 | 1.54 | 1.77 (inactive) | 2.57 (inactive) | 1.97 (inactive) | 3.25 | -0.0576 (inactive) | -0.142 | 1.81 | 1.06 | -0.0549
CC1CC/C=C\[C@H]2OC34C=CCN(Cn5nnc6ccccc65)C(=O)[C@H]3N(C(C)CO)C(=O)[C@@H]4C2C(=O)O1 (stereo not given in full) | -0.0303 | -1.38 | -0.171 | -0.282 | -0.64 | 1.86 | 0.3 | -0.389 (inactive) | -0.134 | 0.0373 | -0.151 | 0.799 (inactive) | 0.0528 (inactive) | 0.272 (inactive) | 2.22 | -0.224 (inactive) | -0.144 | -0.537 | -0.118 | -0.19
[N-]=[N+]=NCc1ccccc1C[C@@]1(C(=O)O)N=C(c2ccc(OCCCO)cc2)O[C@@H]1c1ccccc1N=[N+]=[N-] | 0.168 | -0.259 | -0.0242 | 0.377 | 1.55 | 1.66 | 1.22 | -1.6 (inactive) | 0.521 | -0.0994 | 1.51 | -0.41 (inactive) | -1.02 (inactive) | -0.85 (inactive) | 3.16 | 0.602 (inactive) | 0.0189 | 0.0183 | 1.03 | 0.0316
CC(C)N1CC=CC23O[C@@H]4/C=C\CCCOC(=O)C4[C@H]2C(=O)N(CCO)[C@@H]3C1=O (stereo not given in full) | -0.0118 | -0.158 | -0.156 | -0.958 | -0.933 | 2.16 | 1.12 | -0.469 (inactive) | -0.219 | -0.257 | 0.885 | -1.92 (inactive) | -3.04 (inactive) | -1.77 (inactive) | 1.95 | 3.25 (inactive) | -0.0766 | -0.715 | -0.0811 | -0.173
COCCOC(=O)N1C(=O)[C@@]2(c3cc(C#CCNC(N)=O)ccc31)[C@H](c1ccccc1OCCO)N1[C@H](c3ccccc3)[C@H](c3ccccc3)OC(=O)[C@H]1[C@@H]2C(=O)NC[C@H](O)c1ccccc1 | -0.342 | 1.27 | -0.0083 | 0.658 | 0.472 | 1.54 | 1.21 | -0.163 (inactive) | 0.512 | -0.0672 | 1.53 | 2.75 (inactive) | 2.09 (inactive) | 6.12 (inactive) | 3.01 | 0.589 (inactive) | -0.0977 | 1.12 | 1.1 | -0.065
CN(C)CCCC[C@@H]1NC(=O)[C@@H]2C[C@H](C(=O)NCCCCCNC(=O)CS)[C@H](c3ccc(O)cc3)N2C1=O | 0.174 | 0.522 | 0.0918 | 0.429 | 0.728 | 0.264 | 1.22 | 0.47 (inactive) | -0.0694 | 0.382 | 1.42 | 0.081 (inactive) | -1.42 (inactive) | -0.342 (inactive) | 0.863 | 1.14 (inactive) | -0.0079 | 1.88 | 0.208 | 0.268
C=CCC(OC(C)=O)[C@@H]1[C@@H](N(Cc2cc3ccccc3o2)C(=O)c2ccc(C)cc2)c2cc(OCCCO)ccc2N1C(=O)c1ccc2ccccc2n1 (stereo not given in full) | 0.216 | 0.189 | -0.187 | 0.394 | 0.191 | -0.019 | -0.323 | -0.508 (inactive) | 0.113 | 0.107 | 0.207 | -0.0537 (inactive) | -0.518 (inactive) | -0.391 (inactive) | 0.285 | 2.74 (inactive) | -0.168 | 0.11 | 0.197 | -0.129
C=CCN1C(=O)[C@]2(O[C@H](CCn3cc(CCO)nn3)[C@@H]([Si](C)(C)c3ccc(OC)cc3)[C@@H]2C)c2cc(NC(=O)c3ccc(OC)cc3)ccc21 | 0.615 | 0.473 | 0.0051 | -0.0488 | 0.48 | 0.439 | 0.974 | -2.48 (inactive) | 0.479 | 0.176 | 1.25 | 1.46 (inactive) | -1.22 (inactive) | 1.81 (inactive) | 0.807 | 1.94 (inactive) | 0.205 | 1.03 | 0.527 | -0.109
